Only some compounds are listed: those with a hit (about 12% of all), similar ones and a draw of the others.
Cycloheximide cs – Cycloheximide Counterscreen for Small Molecule Inhibitors of Shiga Toxin; max response, %; AID 2314, 2010; 300,000 tested, 12% active; cell reporter, cycloheximide protein synthesis inhibition counterscreen; in the data active means max response mostly above about 13%, no sharp cut-off; inactive means mostly below about 14%; further: read at 38.3 µM for the half of the compounds with a filed dose
NS1 function inh – qHTS Assay for Inhibitors of Influenza NS1 Protein Function; Potency, µM (highest dose often 46.1 µM); AID 2326, 2010; 270,000 tested, 0.4% active; further: actives are rising curves; nearly all actives have a fitted effect of over 50% in size
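In this qHTS, NS1 from influenza A is expressed in budding yeast, where it slows growth. Cells are switched from glucose to 2% galactose medium (pH 6.0, -URA), treated with compound, and growth recovery is read at OD600.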
Shiga inhibitor – A qHTS for Small Molecule Inhibitors of Shiga Toxin | Vero cells, Shiga toxin protein synthesis inhibition reporter | AID 2315, 2010 | 290,000 tested, 9.2% active | inhibition, % at 38.7 µM; in the data active means inhibition mostly above about 28%, no sharp cut-off; inactive means mostly below about 43%
SARS PLP yeast – qHTS of Yeast-based Assay for SARS-CoV PLP; Potency, µM (doses to about 32.9 µM), hits mostly activators; 330,000 tested, 0.19% active; S. cerevisiae expressing SARS-CoV PLpro, growth rescue; further: nearly all actives have a fitted effect of over 55% in size
Each line names hits and unclear results; the compound was inactive in the other large screens. Unless noted, the call rests on the fitted dose curve.

CC(=O)Nc1ccc(-c2ccc(NC(C)=O)c(O)c2)cc1O	Cycloheximide cs 18, Shiga inhibitor 33
O=C(O)CCC(=O)Nc1sc2c(c1C(=O)NC1CCCC1)CCCC2	none
S=C(N/N=C/c1ccco1)NC1CC2CCC1C2 (stereo not drawn)	Cycloheximide cs 43.9, Shiga inhibitor 73.4
Cc1nc2cc(F)ccc2n1C1CCN(S(=O)(=O)c2ccccc2)CC1	none
Cc1cc(C)cc(Nc2ncc3c(n2)CCCC3=O)c1	Cycloheximide cs 17.0
Cc1ccc(C(=O)Nc2nc(-c3ccc(F)cc3)cs2)o1	Cycloheximide cs 42, Shiga inhibitor 92 (no result: SARS PLP yeast)
CC(C)(C)SCCNC(=O)c1ccccc1	Cycloheximide cs 37
CCOC(=O)C1(Cc2cccc(F)c2)CCN(C(=O)c2ccoc2C)CC1	Cycloheximide cs 12
O=C(CN1C(=O)/C(=C/c2cccc(Br)c2)SC1=S)N1CCCC1	none
CCS(=O)(=O)Nc1cc(-c2nc3cccnc3s2)ccc1C	Cycloheximide cs 66, Shiga inhibitor 87
COc1cc(Cl)c(C)cc1NC(=O)COC(=O)C1=NN(c2ccccc2)C(=O)CC1	none (no result: Cycloheximide cs, NS1 function inh, Shiga inhibitor)
O=C(O)/C=C/C(=O)Nc1ccc(-c2ccccc2)cc1	Cycloheximide cs 45, Shiga inhibitor 92
O=c1oc(Cc2ccccc2)nc2ccccc12	Cycloheximide cs 14
COc1ccc(N(C)S(=O)(=O)c2cccc(C(=O)Nc3cccc(C(=O)NC4CC4)c3)c2)cc1	none (no result: Cycloheximide cs, NS1 function inh, Shiga inhibitor)
O=c1c(Cl)cc(Cl)nn1-c1ccccc1	none
CN(C)CCN1C(=O)C(=O)/C(=C(/O)c2ccc3c(c2)OCCO3)C1c1ccccn1 (stereo not drawn)	Cycloheximide cs 42, Shiga inhibitor 102
COc1ccc(S(=O)(=O)Nc2ccc3c(c2)OCCO3)cc1OC	Cycloheximide cs 22.7, Shiga inhibitor 64.8
CCn1nc(C(=O)OCC(=O)N(CCC#N)c2ccccc2)c2ccccc2c1=O	none (no result: Cycloheximide cs, NS1 function inh, Shiga inhibitor)
Cc1ccc(C2=NN=C(NC(=O)C(F)(F)F)SC2)cc1	Cycloheximide cs 27, Shiga inhibitor 111
Nc1ccccc1SCC(=O)N1CCc2ccccc21	Cycloheximide cs 41.0
Cc1nc(-c2ccc(Cl)cc2)sc1C1(C)CC(c2cccc(Cl)c2)=NO1 (stereo not drawn)	Cycloheximide cs 17.5, Shiga inhibitor 32.4
Cc1ccccc1OCC(=O)O/N=C(\N)c1ccncc1	Cycloheximide cs 44.5, Shiga inhibitor 98.6
O=C(COC(=O)CCSc1ccccc1)NCc1ccccc1Cl	Cycloheximide cs 19
CC(=O)c1c(C)nc(-c2ccccc2)nc1NC(=O)C(C)C	none
CC1=C(C(=O)Nc2ccccn2)C(c2ccc(Cl)cc2Cl)NC(=S)N1 (stereo not drawn)	Cycloheximide cs 34.7, Shiga inhibitor 111.3 (no result: NS1 function inh)
CCOC(=O)c1ccc(-c2ccc(/C=N/NC(=O)Cc3nnc(N)s3)o2)cc1	Cycloheximide cs 42, Shiga inhibitor 52
CCOc1ccccc1N1CCN(C(=O)c2ccccc2OCc2c(C)noc2C)CC1	none (no result: Cycloheximide cs, NS1 function inh, Shiga inhibitor)
CCN(CC(=O)Nc1cccc(C(C)=O)c1)S(=O)(=O)c1ccc(C)cc1	none
CCOc1ccc(S(=O)(=O)N2CCOCC2)cc1NC(=O)CN1C(=O)NC(CC)(c2ccccc2)C1=O (stereo not drawn)	none
Cc1cc(NC(=O)c2cccs2)ncc1NC(=O)C(C)(C)C	Cycloheximide cs 32 (no result: Shiga inhibitor)
Cc1ccc(-c2noc(/C=C/c3ccccc3)n2)cc1	Cycloheximide cs 19
CCCCCCCOC(=O)C[N+](C)(C)CCOC1CC2CCC1(C)C2(C)C (stereo not drawn)	none
COC(=O)CC(NC(=S)NC(=O)c1ccccc1)c1ccc(Br)cc1 (stereo not drawn)	none
CC1(c2ccncc2)Nc2ccccc2-c2nc3ccccc3n21 (stereo not drawn)	Cycloheximide cs 16
COc1cc(/C=N/NC(=O)c2ccccn2)ccc1OC(=O)c1cccs1	Cycloheximide cs 37, Shiga inhibitor 67
Cc1cc(C(=O)N/N=C/c2ccc(O)c(O)c2O)c(C)n1-c1ccccc1	Cycloheximide cs 54, Shiga inhibitor 73 (no result: NS1 function inh)
CC(=O)Nc1ccc2nc(-c3cccnc3)[nH]c2c1	none
O=C(c1ccco1)N1CCC(c2nc3c(nnn3Cc3ccc(F)cc3)c(=O)[nH]2)CC1	none
Cc1ncoc1C(=O)Nc1ccc2c(c1)OCCO2	Cycloheximide cs 47, Shiga inhibitor 77
Cc1cc2[nH]c(=O)cc(-c3ccccc3)n2n1	Cycloheximide cs 17
Cc1ccc(S(=O)(=O)NCCC(=O)OCC(=O)Nc2ccccc2Cl)cc1	none
Cn1ncc([N+](=O)[O-])c1C(=O)Nc1ccc(-c2nc3ccccc3o2)cc1	Cycloheximide cs 24, Shiga inhibitor 41 (no result: NS1 function inh)
CC(C)C(=O)Nc1ccc(NC(=S)NC(=O)c2cc3ccccc3o2)cc1	none (no result: NS1 function inh)
Cc1ccc(C2OC3=C(C(=O)CC(C)(C)C3)C(N)=C2C#N)o1 (stereo not drawn)	none (no result: NS1 function inh)
Cc1ccccc1CSc1ncc(C#N)c(N)n1	none
Cc1cccc(Oc2ccc(Cl)cc2N)c1	Cycloheximide cs 33.8, Shiga inhibitor 89.0 (no result: NS1 function inh)
O=S(=O)(c1ccc(N2CCN(c3ccc(F)cc3)CC2)cc1)N1CCCC1	none
CC1=NN(C(N)=S)C(=O)C1N=Nc1ccc(Br)cc1 (stereo not drawn)	Cycloheximide cs 39
CC1C(=O)O[C@@H]2C[C@@H](C)[C@@H]3CCC(=O)[C@@]3(C)[C@@H](O)[C@H]12 (stereo partly drawn)	none
Cc1ccnc(NC(=O)C23CC4CC(CC(C4)C2)C3)c1	Cycloheximide cs 12.3
COC(=O)c1c(NC(=O)Cc2cccs2)sc2c1CCCC2	Cycloheximide cs 30
OCCc1ccc(O)c(-n2nc3ccccc3n2)c1	Cycloheximide cs 22.3, Shiga inhibitor 58.9
C/C(=N/NC(=O)c1ccc2c(c1)OCO2)c1ccc(NC(=O)c2ccc(F)cc2)cc1	Cycloheximide cs 34, Shiga inhibitor 40
CCCCCc1ccc(C2=NNC(=O)CC2)cc1	Cycloheximide cs 14 (no result: Shiga inhibitor)
[O][C@H]1[C@@H](O)[C@@H](CO)O[C@@H](O[C@@H]2[C@@H]3OC[C@H]2O[C@H](O[C@@H]2[C@@H](O)[C@H](C[C@@H]4[C@@H]5OC[C@H]4O[CH][C@@H]5O)O[C@H](CO)[C@@H]2OS(=O)(=O)O)[C@@H]3OS(=O)(=O)O)[C@@H]1O	none (no result: NS1 function inh, SARS PLP yeast)
COc1ccc(-c2cnc(N)n2CC2CCCO2)cc1 (stereo not drawn)	Cycloheximide cs 22
CCOc1ccccc1/C=C(\NC(=O)c1ccccc1)C(=O)NCCC(=O)O	Shiga inhibitor 43
Cn1c(NC(=O)CCc2ccccc2)cc(=O)n(C)c1=O	Cycloheximide cs 43, Shiga inhibitor 70
CS/C(N)=N/N=C/c1ccc2c(c1)OCO2	Cycloheximide cs 25, Shiga inhibitor 71
COc1ccc(-c2noc(Cc3ccc(Cl)cc3)n2)cc1OC	none
O=C(Nc1ccc(N2CCN(Cc3ccccc3)CC2)cc1)c1ccco1	Cycloheximide cs 13.2, Shiga inhibitor 64.9, SARS PLP yeast inconclusive
O=C(O)CN1C(=O)/C(=C/c2ccc(-c3cccc(Cl)c3)o2)SC1=S	none (no result: NS1 function inh, SARS PLP yeast)
COC(=O)C1=NN(c2ccc(C)cc2)C2(S1)SC(C(C)=O)=C(C)N2c1ccccc1 (stereo not drawn)	none
Cc1cc(C)c(S(=O)(=O)NCCCn2ccnc2)cc1C	none (no result: Shiga inhibitor)
Cc1ccc(C)c(OCc2cc(C(=O)NC3CCOC(C)(C)C3)no2)c1 (stereo not drawn)	Cycloheximide cs 56, Shiga inhibitor 85
CCC1(c2ccc(F)cc2)NC(=O)N(CC(=O)NCC(=O)Nc2cccc(C)c2C)C1=O (stereo not drawn)	none (no result: Cycloheximide cs, NS1 function inh, Shiga inhibitor)
